{"source": "PubChem BioAssay (NCATS)", "note": "Records with an inconclusive call do not appear. Unmarked numbers belong to inactive results. Calls come from the whole dose curve; as a rule, active = well fitted inhibition curve with a large enough effect; inconclusive = small, poorly fitted or top-dose-only effect; inactive = no such curve, though single readings can be large or run the other way. % is set by controls: 0 for no effect and ±100 for the full control effect.", "data": [{"target": "Nuclear receptor ROR-gamma (Homo sapiens) (UniProt P51449)", "sequence (P51449 whole entry, looked up)": "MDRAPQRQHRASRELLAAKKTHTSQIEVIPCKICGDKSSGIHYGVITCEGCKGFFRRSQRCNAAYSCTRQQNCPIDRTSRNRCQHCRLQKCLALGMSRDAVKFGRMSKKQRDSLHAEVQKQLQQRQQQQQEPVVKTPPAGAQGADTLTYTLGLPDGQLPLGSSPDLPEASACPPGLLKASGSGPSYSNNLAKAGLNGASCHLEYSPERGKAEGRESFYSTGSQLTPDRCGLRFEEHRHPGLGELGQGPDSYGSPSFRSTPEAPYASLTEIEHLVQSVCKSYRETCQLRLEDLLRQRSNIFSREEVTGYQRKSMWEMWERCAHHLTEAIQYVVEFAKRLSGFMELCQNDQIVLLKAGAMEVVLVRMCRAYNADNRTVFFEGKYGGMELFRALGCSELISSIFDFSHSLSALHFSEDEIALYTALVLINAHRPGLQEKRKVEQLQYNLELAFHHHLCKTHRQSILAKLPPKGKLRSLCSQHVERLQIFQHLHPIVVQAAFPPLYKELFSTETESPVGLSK", "assay": "qHTS assay for small molecule antagonists of the retinoid-related orphan receptor gamma (ROR-gamma) signaling pathway (AID 651802); note: nearly all actives have a fitted effect of over 60% in size", "conditions": "ROR-gamma antagonist cell reporter assay; series mostly up to 92.2 µM; activity change, negative = inhibition: at the top concentration", "text": "National Center for Advancing Translational Sciences [NCATS]\nNIH Chemical Genomics Center [NCGC]\nNational Institutes of Environmental Health Sciences [NIEHS]\nNational Toxicology Program [NTP]\nNuclear steroid hormone receptors are involved in many biological processes including inflammatory responses, cell proliferation, and apoptosis. Environmental factors or compounds disrupting these nuclear receptor pathways and gene expression may promote susceptibility to immunotoxicants and autoimmune diseases. One important group of these expression factors are the retinoid-related orphan receptors. To assess compounds that may interfere with the retinoid-related orphan receptor gamma (ROR-gamma) transcription factor, a cell-based luciferase assay was used.\nThe CHO cell-based assay utilizes a TET-inducible ROR expression factor and ROR response element-LUC reporter gene. Reporter activity was induced using doxycycline and measured after 16hr incubation. Luminescence was read using Viewlux (PerkinElmer), where a decrease in reporter activity would show a decrease in luminescence.\n1,000 cells in 4 uL/well were dispensed into white wall/solid bottom 1536-well plates using a Multidrop Combi (Thermo Scientific) dispenser. Following transfer of 23 nL compound or DMSO vehicle by a pin tool, the plates were treated with 1 ul doxycycline to induce reporter gene activity. After 16hr incubation at 37C and 5% CO2, 5uL one-glo (promega) was added to each plate and following 30 min incubation at room temperature, luminescence was quantified on a ViewLux (PerkinElmer) plate reader.", "units": {"activity change, negative = inhibition": "%"}, "values": [{"smiles": "O=[N+]([O-])c1cccc(O)c1", "activity change, negative = inhibition": -20.5}, {"smiles": "CCCCOCC1CO1", "note": "(stereo not given)", "activity change, negative = inhibition": 62}, {"smiles": "CC(C)(Cl)[N+](=O)[O-]", "activity change, negative = inhibition": 12}, {"smiles": "ClC(Br)Br", "activity change, negative = inhibition": 5.5}, {"smiles": "C=CC(=O)OCC(C)C", "activity change, negative = inhibition": 5.17}, {"smiles": "Clc1ccccc1", "activity change, negative = inhibition": 7.11}, {"smiles": "CNC(=O)O/N=C/C(C)(C)S(C)=O", "note": "(stereo not given)", "activity change, negative = inhibition": -4.1}, {"smiles": "ClC(Cl)c1ccccc1", "activity change, negative = inhibition": 6.82}, {"smiles": "O=[N+]([O-])c1ccc(Cl)c(Cl)c1Cl", "activity change, negative = inhibition": 0.626}, {"smiles": "O=[N+]([O-])c1ccc2c3c(cccc13)CC2", "activity change, negative = inhibition": 9.18}, {"smiles": "Cc1ccc2c(C)cccc2c1", "activity change, negative = inhibition": -2.99}, {"smiles": "COc1ccccc1N", "activity change, negative = inhibition": 2.68}, {"smiles": "CN1CSC(=S)N(C)C1", "activity change, negative = inhibition": -21.2}, {"smiles": "CN(C)c1ccc(N(C)C)cc1", "activity change, negative = inhibition": -94}, {"smiles": "CCCCCc1cc(O)cc(O)c1", "activity change, negative = inhibition": 4.54}, {"smiles": "NC1CCC(CC2CCC(N)CC2)CC1", "note": "(stereo not given)", "activity change, negative = inhibition": 9.51}, {"smiles": "O=[N+]([O-])c1ccccc1O", "activity change, negative = inhibition": 2.9}, {"smiles": "CC(Cl)(Cl)Cl", "activity change, negative = inhibition": -14.9}, {"smiles": "CCCCOC(C)=O", "activity change, negative = inhibition": -3.91}, {"smiles": "Brc1ccc(Oc2ccc(Br)cc2Br)c(Br)c1", "activity change, negative = inhibition": -19.8}, {"smiles": "O=[N+]([O-])c1cc(Cl)c(Cl)c(Cl)c1", "activity change, negative = inhibition": 9.83}, {"smiles": "c1ccc2c(c1)-c1cccc3c1c-2cc1ccccc13", "activity change, negative = inhibition": 4.09}, {"smiles": "CC12CC1(C)C(=O)N(c1cc(Cl)cc(Cl)c1)C2=O", "note": "(stereo not given)", "activity change, negative = inhibition": -44.9}, {"smiles": "ClCC(Cl)CCl", "activity change, negative = inhibition": -0.495}, {"smiles": "CC(C)Br", "activity change, negative = inhibition": -2.44}, {"smiles": "C[N+](=O)[O-]", "activity change, negative = inhibition": -3.65}, {"smiles": "C1CC2OC2CC1C1CO1", "note": "(stereo not given)", "activity change, negative = inhibition": -7.24}, {"smiles": "Cc1cc(-c2cc(C)c(N)c(C)c2)cc(C)c1N", "activity change, negative = inhibition": -1.42}, {"smiles": "CCC/C=N/O", "activity change, negative = inhibition": 15.3}, {"smiles": "C=CCCl", "activity change, negative = inhibition": 30.1}, {"smiles": "COC(C)(C)C", "activity change, negative = inhibition": -3.9}, {"smiles": "CCC#N", "activity change, negative = inhibition": 6.77}, {"smiles": "CC(C)(OOC(C)(C)c1ccccc1)c1ccccc1", "activity change, negative = inhibition": 1.82}, {"smiles": "C=COC(C)=O", "activity change, negative = inhibition": -8.22}, {"smiles": "COc1ccc(C=O)cc1", "activity change, negative = inhibition": 7.3}, {"smiles": "CC(C)(C)OOC(=O)c1ccccc1", "activity change, negative = inhibition": -7.8}, {"smiles": "Cc1ccc2c(c1N)C(=O)c1ccccc1C2=O", "activity change, negative = inhibition": 111}, {"smiles": "Cl/C=C\\Cl", "activity change, negative = inhibition": 12.8}, {"smiles": "O=C(O)CBr", "activity change, negative = inhibition": 2.48}, {"smiles": "O=Cc1ccc(Cl)cc1Cl", "activity change, negative = inhibition": -9.15}]}]}
